Assay results reported in PubChem BioAssay AID651808 (Broad Institute, 2012).
Where “and” joins values, the source holds several entries; their conditions need not be identical. Equal entries are not always repeated. Inconclusive results are not listed. Calls of active or inactive are those of the source. How the calls were made is not given here.

test: dose response, DH231 delta cqsS, luminescence, dry powder (AID 651808); conditions: V. cholerae DH231 delta cqsS, luxCDABE luminescence, 6 h; at 80 µM; test 2; stronger effect = higher value

| Compound | max activity (light induction) |
| --- | --- |
| O=C(Cc1ccccc1F)NC1CCCC1 | 0.357% (inactive) |
| O=C(Cc1cccc(OC(F)(F)F)c1)NC1CCCC1 | -5.92% (inactive) |
| O=C(Cc1ccc(-c2ccccc2)cc1)NC1CCOCC1 | -9.06% (inactive) |
| CC(C)c1ccc(CNc2nnnn2C)cc1 | -24.7% (inactive) |
| O=C(Cc1ccc(-c2ccccc2)cc1)NC1CCCC1 | -13.9% (inactive) and -5.11% (inactive) |
| CCn1nnnc1NCc1ccc(C(C)C)cc1 | -41.8% (inactive) and -46.4% (inactive) |
| O=C(Cc1ccc(-c2ccccc2)cc1)NC1CCCCC1 | -14.6% (inactive) |
| CCCn1nnnc1NCc1ccccc1Cl | -58.8% (inactive) |
| CCCn1nnnc1NCc1ccc(N2CCCC2)cc1 | -55.4% (inactive) |
| CC(C)NC(=O)Cc1ccc(-c2ccccc2)cc1 | -26.8% (inactive) |
| O=C(Cc1ccc(-c2ccccc2)cc1)NC1CCC1 | -12.2% (inactive) |
| O=C(Cc1ccccc1OC(F)(F)F)NC1CCCC1 | -14.6% (inactive) |
| O=C(Cc1cccc(F)c1)NC1CCCC1 | -4.2% (inactive) |
| O=C(NCc1ccc(-c2ccccc2)cc1)C1CCCC1 | -17% (inactive) |
| CCn1nnnc1NCc1ccc(N2CCCC2)cc1 | -52.6% (inactive) |
| CCCn1nnnc1NCc1ccc(C(C)C)cc1 | -51.3% (inactive) |
| Cn1nnnc1NCc1ccc(N2CCCC2)cc1 | -32.9% (inactive) |
| CCC(CC)NC(=O)Cc1ccc(-c2ccccc2)cc1 | -17.5% (inactive) |
| CCC(C)NC(=O)Cc1ccc(-c2ccccc2)cc1 (centres undefined) | -31.1% (inactive) |
| COc1ccc(CC(=O)NC2CCCC2)cc1 | -4.11% (inactive) |
| O=C(Cc1ccccc1Cl)NC1CCCC1 | -18.1% (inactive) |
| CS(=O)(=O)c1ccc(CC(=O)NC2CCCC2)cc1 | -47.4% (inactive) |
| O=C(Cc1ccccc1C(F)(F)F)NC1CCCC1 | -7.17% (inactive) |

same assay, conditions: V. cholerae DH231 delta cqsS, luxCDABE luminescence, 6 h; measured here: test 1 replicate run; at 80 µM; test 1; stronger effect = higher value

| Compound | max activity (light induction) |
| --- | --- |
| CCn1nnc(NCc2ccc(C)cc2)n1 | -23% |
| CCn1nnnc1NCc1ccc(C(C)C)cc1 | -24.1% and -23.5% |
| CCCn1nnnc1NCc1ccc(N2CCCC2)cc1 | -46.1% |
| CCn1nnnc1NCc1ccc(N2CCCC2)cc1 | -42.4% |
| CCCn1nnnc1NCc1ccc(C(C)C)cc1 | -24.4% |
| Cn1nnnc1NCc1ccc(N2CCCC2)cc1 | -32.2% |
